Compound activity deposited in PubChem BioAssay by University of Kansas High Throughput Screening Laboratory.
In the library only some 3.5% were active in any assay of this set; here they are far more common.
Pf apPOL block – Pf-apPOL DNA polymerase inhibition | Recombinant Pf-apPOL, molecular beacon fluorescence, 1.5 h | AID 1794808 | 210,000 compounds, 0.25% hits | inhibition, % at 10 µM
mHTT-CaM PPI inh – mHTT-calmodulin interaction abrogation; AlphaScreen His-mHTT/GST-CaM binding, luminescence; 190,000 compounds, 3.6% hits; inhibition, % at 15 µM; P42858;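 also: 0% = both proteins with DMSO and 100% = one protein alone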
* = called active by the depositor; / = no result given; ! = repeats disagree. Rule as the data show it: active = inhibition above about 50%; inactive = the rest.

SMILES | Pf apPOL block | mHTT-CaM PPI inh
COc1ccc(C2NC(=O)C(=O)C2=C(O)c2ccc(Cl)cc2)cc1OC (centres undefined) | -8.7 | 29.3
O=C(c1n[nH]c2c1CCCCCC2)N1CCc2c(nc3cc(-c4ccccc4)[nH]n3c2=O)C1 | -0.3 | 19.1
CNC(=O)N1CCCC(c2cccc(C(=O)N3CCN(c4cc(C)ccc4C)CC3)c2)C1 (centres undefined) | -5.5 | 80.1*
COc1ccc(-c2n[nH]c(C)c2NC(=O)C2CCCC2)c(OC)c1 | -5.7 | 7.5
CCOc1cc([N+](=O)[O-])cc(C=Nc2ccc3ncccc3c2)c1O | -1.9 | 32.0
O=C(CSC1CCCC1)Nc1nc2c(s1)C(=O)CCC2 | 0.1 | -21.2
O=C1CC(c2ccccc2Cl)c2c(n[nH]c2-c2ccccc2)N1 (centres undefined) | 1.7 | 69.4*
OC1CCCCC1c1cccs1 (centres undefined) | / | -8.6
C=CCn1c(SCC(=O)Nc2ccc(C)c(F)c2)nnc1-c1ccco1 | -8.8 | 11.0
O=[N+]([O-])c1ccc(COc2ccc(-c3[nH]ncc3-c3nc4ccccc4s3)c(O)c2)cc1 | -6.7 | 99.9*
N#Cc1cccc(-c2cn3c(n2)N(C(=O)c2ccccc2)CCC3)c1 | -0.4 | 8.4
Cc1nc2nc(SCC(=O)NCC3CCCO3)nn2c(C)c1Cc1ccccc1Cl (centres undefined) | 2.1 | 15.0
O=C1C(c2ccccn2)=C(O)c2ccccc21 | 0.7 | 3.5
O=C(Cc1csc(NC(=O)c2cccs2)n1)NO | 72.3* | 15.2
O=C(CSc1cn(Cc2ccccc2Cl)c2ccccc12)N1CCOCC1 | -6.4 | 36.0
Oc1ccc(C=Nc2c(-c3ccco3)nc3ccc(Cl)cn23)cc1 | -0.2 | 52.0*
COc1ccccc1C1=N/C(=C\c2cccc([N+](=O)[O-])c2)C(=O)O1 | -3.2 | -3.0
O=C(Nc1cccc(-c2cn3cccnc3n2)c1)c1c(F)cccc1F | -5.3 | 9.8
COCCn1cc2c3c(cccc31)CN(C(=O)c1cc(F)cc(F)c1)CC2 | -3.5 | 12.2
O=C(O)c1cc(NS(=O)(=O)c2ccc(Cl)cc2)cc(C(=O)O)c1 | 71.4* | -2.8
COc1cccc(C2CC(c3cccc(C)c3)=NN2C(=O)CN2CCCCC2)c1 (centres undefined) | -4.4 | 55.4*
O=C1S/C(=C\c2ccc(O)c([N+](=O)[O-])c2)C(=O)N1c1ccccc1 | -7.4 | 18.0
O=C(NC1CC1)c1cc(Sc2ccc(F)cc2)nc2ccccc12 | 0.5 | -1.0
Cc1cc(NC(=O)CSc2nnc(Cc3c(C)[nH]c(=O)[nH]c3=O)o2)no1 | -1.6 | -20.0
Cc1ccc(C2=NN(C(=O)CN3CCOCC3)C(c3ccc(Cl)cc3)C2)cc1C (centres undefined) | 1.2 | 14.6
SMILES | Pf apPOL block | mHTT-CaM PPI inh
NS(=O)(=O)c1cc2c3c(c1)C1C=CCC1C(c1ccc([N+](=O)[O-])cc1)N3CC1CC=CC21 (centres undefined) | -7.9 | 62.9*
COc1ccc(SC[C@H](c2ccccc2)N2CCN(CC(C)C)CCC2=O)cc1 | -2.4 | 8.7
O=C(c1cccs1)N1CCCC(OCc2ccc(C(F)(F)F)cc2)C1 (centres undefined) | -1.7 | 50.6*
CCCn1c(C(=O)N2CCN(C(C)=O)CC2)cc2sc(Br)cc21 | -2.1 | 54.4*
O=C1OCC2=C1C(c1ccc(F)cc1)Sc1ccccc1N2 (centres undefined) | 1.4 | 2.0
COc1ccc(Br)cc1C=C1Oc2cc(OC(C)=O)ccc2C1=O | -1.8 | 8.6
O=C(COc1ccc(F)cc1)N1CCCC2(C1)Nc1ccccc1NC2=NC1CCCC1 (centres undefined) | -3.6 | 86.3*
COC(=O)c1c[nH]c2ccccc12 | 2.6 | /
Cc1ccc2nc(C(=O)NCCN3CCCCCC3)cn2c1 | 34.3 | 50.1*
CCCCOc1ccc(-c2csc(N)n2)cc1[N+](=O)[O-] | 3.3 | 22.3
COc1cccc(-c2nc(C3CCN(C(=O)c4nccc5ccccc45)CC3)no2)c1 | -6.0 | 98.1*
O=C1C(c2c(O)n(-c3cc(Cl)cc(Cl)c3)[nH]c2=O)=Nc2ccccc21 | 3.2 | 24.0
CCOc1ccc(CN2CCc3nc(Nc4ccc5c(c4)OCO5)ncc3C2)cc1OC | 2.4 | 31.2
O=C(O)COc1ccccc1C1OC2CCCCC2C2=CCCCC21 (centres undefined) | -5.9 | 50.1*
CC(C)(C)N=C1Nc2ccccc2NC12CCCN(C(=O)Nc1ccc3c(c1)OCCO3)C2 (centres undefined) | 1.2 | 93.8*
c1ccc(-c2nc(SCC3COc4ccccc4O3)oc2-c2ccccc2)cc1 (centres undefined) | / | -13.3
O=C(NCc1csc(C2CCCN(C(=O)c3cccc(F)c3)C2)n1)C1CC1 (centres undefined) | -6.4 | 2.1
O=C(Cc1csc(-n2cccc2)n1)NCCOc1ccc(F)cc1 | -27.9 | 9.3
Nc1cc(C(F)(F)F)ccc1N1CCCC1 | -8.5 | /
CCCNC(=O)c1cc(C)nc2ccc(F)cc12 | -0.7 | 100.1*
O=C(NCCCn1ccnc1)c1ccc(C(=O)NCCCn2ccnc2)cc1 | 0.0 | 0.3
O=C1S/C(=C\c2cccc(F)c2)C(=O)N1CNc1ccc(F)cc1 | 6.7 | -3.0
Cc1oc(C2CCN(C(=O)c3cc4ccccc4[nH]3)CC2)nc1C(=O)N1CCCC1 | 1.4 | 82.7*
Cc1ccccc1N=C1Nc2ccc(Cl)cc2N[C@]12C[C@H]1CCCC(=O)N3CC[C@@H](C2)[C@@H]13 | 2.7 | 24.9
O=[N+]([O-])c1ccccc1/C=C/CN1CCN(c2ccc(F)cc2)CC1 | -21.7 | 24.2
SMILES | Pf apPOL block | mHTT-CaM PPI inh
Cc1ccc(-n2[nH]c(=O)c(C=c3c(C)c(C#N)c4nc5ccccc5n4c3=O)c2O)cc1C | -4.7 | 46.0
CCCc1c(C)nc2c(C(=O)NCc3ccc(OC)cc3)c[nH]n2c1=O | -1.1 | 10.0
CC1CN(c2ccc([N+](=O)[O-])cc2S(=O)(=O)N2CCCCC2)CC(C)O1 (centres undefined) | -12.0 | 5.0
COc1cc2c(cc1NC(=O)c1ccc([N+](=O)[O-])c(C)c1)oc1ccccc12 | -1.6 | 0.6
COc1cccc2c1NC(c1ccc(Br)cc1)C1CC=CC21 (centres undefined) | 5.3 | 58.0*
CCn1cnc2ccc(-c3noc(Cc4ccccc4Cl)n3)cc21 | -0.8 | 7.2
CCc1ccc(S(=O)(=O)Nc2ccc(O)cc2)cc1 | -6.5 | 0.7
O=C(Nc1cccc([N+](=O)[O-])c1)NC1(C(F)(F)F)Oc2ccccc2O1 | -2.5 | 17.0
Cc1noc(C)c1CC(=O)NCc1nnc2n1CCCC2 | -1.1 | -4.8
COc1ccc(OC)c(S(=O)(=O)n2nnc3cc(Cl)ccc32)c1 | -10.2 | 100.0*
COc1ccc(C=CC(=O)N2CCc3cc(OC)c(OC)cc3C2COc2ccc3c(C)cc(=O)oc3c2)cc1OC (centres undefined) | -0.8 | 69.2*
O=C(O)c1cc2c3c(c1)C1C=CCC1C(c1ccccc1)N3CC1CC=CC21 (centres undefined) | 3.4 | 94.0*
COc1ccccc1-c1nc(C2CCN(C(=O)c3cc(Cl)ccc3F)CC2)no1 | -1.6 | 12.9
CSc1ccc(CNC(=O)C2CCN(c3cncnc3N3CCCCC3)CC2)cc1 | -2.2 | 25.2
O=C(Nc1ccc(Nc2ccccc2)cc1)c1ccc(Br)o1 | -9.0 | 61.0*
O=C(O)c1nccnc1C(=O)NNc1c(Cl)cncc1Cl | -5.8 | /
CC1=NN(c2ccc(Cl)c(C(=O)O)c2)C(=O)/C1=C/c1ccc(N(C)C)cc1 | -3.5 | 5.0
Cn1nc(CC#N)c(C#N)c1N | 10.9 | /
